Bioassay records deposited in PubChem BioAssay by several laboratories.
Rows were chosen to be rich in hits. Some 2.3% of all compounds tested hit in one or more screens of this group.
CF NFkB block: inhibitors of cystic fibrosis induced NF-kB. actives 0.86% (n = 360,000). inhibition, % at 5 µM. KKLEB NF-kB-GFP reporter, PAF-induced, GFP fluorescence overnight;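 active = at least 50% inhibition at 5 µM, scaled per plate between neutral and stimulator controls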;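 note: PAF is a Pseudomonas aeruginosa culture filtrate used as stimulus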
iPSC survival up: increases survival of single human iPS cells | hiPSC single-cell survival, ATPlite luminescence; 100% = ROCK inhibitor wells, 0% = DMSO | survival enhancement, % at 20 µM | actives 0.044% (n = 360,000) | AID 602274; in the data active = survival enhancement above about 18%;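 note: cells exposed to compounds for 16 hours before the ATP read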
KKLEB tox: CF airway cell cytotoxicity counter-screen; activity change (cytotoxicity), % at 5 µM; actives 0.36% (n = 360,000); AID 602141; KKLEB CF airway cells viability, ATPlite luminescence, overnight; active compounds read low; cells stimulated with P. aeruginosa culture filtrate;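 active = corrected activity change at or below -50% at 5 µM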
LGR2 inh: Drosophila LGR2 receptor signaling inhibition. HEK293 LGR2, CRE-luciferase, bursicon-stimulated, 4 h. inhibition, % at 9.99 µM. actives 0.35% (n = 380,000). AID 720647;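 active = drop in luminescence signal, shown as inhibition above about 50% in the replicate tests, limit read from the data, passing the limit was not always enough; inconclusive = probably only some replicates passing the limit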;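 note: agonist challenge used bursicon conditioned medium at about half maximal strength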
HIF-2a inh: inhibitors of HIF-2a; actives 0.72% (n = 360,000); 786-0 RCC cells HIF-2a reporter, luciferase luminescence, overnight; inhibition, % at 18.8 µM;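 active = inhibition of the luminescence signal of 40% or more relative to plate controls, in a single-dose primary screen at 18.75 µM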
TWEAK Fn14 block: blocks TWEAK-Fn14 interaction in a reporter cell assay. TWEAK-stimulated Fn14 reporter cells, luciferase luminescence, 8 h. inhibition, % at 10 µM. actives 2% (n = 360,000); in the data active = inhibition above about 50%
Large screens that a line does not name were inactive.

O=C(N/C(=C/c1ccc(Cl)cc1)c1nc2ccccc2[nH]1)c1ccco1	none
Cc1cc(C)c2oc(C(=O)Nc3ccc(S(=O)(=O)Nc4nccs4)cc3)cc(=O)c2c1	TWEAK Fn14 block 73
Cc1noc(C)c1S(=O)(=O)Nc1ccc2c(c1)C(=O)N([C@@H](C)CO)C[C@@H](C)[C@@H](CN(C)C(=O)Nc1ccc(F)cc1)OCCCC[C@@H](C)O2	none (no result: CF NFkB block, iPSC survival up, KKLEB tox, HIF-2a inh, TWEAK Fn14 block)
CCc1ccc2[nH]c(=O)c(CN(CCN3CCCC3)C(=O)NC3CCCCC3)cc2c1	TWEAK Fn14 block 85 (no result: LGR2 inh)
O=c1cc2c(=O)oc3cc(O)c(O)oc3c2c(O)c1O	TWEAK Fn14 block 83
O=C1C=CC2=C3c4cc(O)c(O)cc4CC3(O)COC2=C1O (configuration not stated)	TWEAK Fn14 block 86.0
O=C(c1cccs1)N1CCN(c2ncc(C(F)(F)F)cc2Cl)CC1	none
O=C(Nc1cccc(S(=O)(=O)N2CCCC2)c1)c1ccco1	none
CCOC(=O)N1CCN(Cc2nc(N)nc(Nc3ccc(OC)cc3)n2)CC1	none
C=C[C@]1(C)C=C2CC[C@H]3[C@@](C)(CCC[C@@]3(C)C(=O)O)[C@@H]2CC1	none (no result: LGR2 inh)
Cc1sc2ncnc(N3CCC(C(=O)NNC(=O)COc4ccc(Br)cc4)CC3)c2c1C	TWEAK Fn14 block 88
C[C@]12CC[C@@H]3c4ccc(O)cc4CC[C@H]3[C@@H]1CC[C@@H]2O	none (no result: LGR2 inh)
C[C@@H]1CN([C@@H](C)CO)C(=O)c2cc(NS(=O)(=O)c3ccc(Cl)cc3)ccc2O[C@@H]1CN(C)S(=O)(=O)c1cn(C)cn1	none (no result: CF NFkB block, iPSC survival up, KKLEB tox, HIF-2a inh, TWEAK Fn14 block)
CCN(CC)S(=O)(=O)c1ccc(NC(=O)C2CC(=O)N(c3ccc4c(c3)OCCO4)C2)cc1 (configuration not stated)	TWEAK Fn14 block 60
OC(c1ccccc1)(c1ccccc1)C1CCN(CCCOc2cccc(C(F)(F)F)c2)CC1	LGR2 inh 106 (no result: CF NFkB block, iPSC survival up, KKLEB tox, HIF-2a inh, TWEAK Fn14 block)
CCCNC(=O)N1[C@H](CO)[C@@H]2c3ccccc3N(C(=O)c3ccccc3)C[C@@H]21	none (no result: CF NFkB block, iPSC survival up, KKLEB tox, HIF-2a inh, TWEAK Fn14 block)
C[C@@H]1CCCCO[C@@H](CN(C)C(=O)NC2CCCCC2)[C@H](C)CN([C@H](C)CO)C(=O)c2cc(NS(=O)(=O)c3ccc(F)cc3)ccc2O1	none (no result: CF NFkB block, iPSC survival up, KKLEB tox, HIF-2a inh, TWEAK Fn14 block)
CN(C)c1ccc(Cc2cc3c(O)ccc(O)c3cc(Cc3ccc(N(C)C)cc3)c2=O)cc1	HIF-2a inh 48
O=C(CN1C(=O)c2ccccc2S1(=O)=O)c1ccc(O)c(O)c1	none
O=C(C[C@@H]1CC[C@@H]2[C@H](COC[C@@H](O)CN2C(=O)Nc2ccc(Cl)cc2)O1)NCCc1ccncc1	none (no result: CF NFkB block, iPSC survival up, KKLEB tox, HIF-2a inh, TWEAK Fn14 block)
Cc1ccc(OCC(=O)NNC(=O)C2CCN(c3ncnc4sc(C)c(C)c34)CC2)cc1	none
CCSc1nnc(NC(=O)c2ccc(Br)s2)s1	none
CC1(C(=O)Nc2ccc3c(c2)OCCO3)CCN1C(=O)c1ccccc1CCc1ccccc1 (configuration not stated)	TWEAK Fn14 block 68.5
CC(C)NC(=O)N(C)C[C@@H]1OCCCC[C@H](C)Oc2ccc(N(C)C)cc2C(=O)N([C@H](C)CO)C[C@H]1C	none (no result: CF NFkB block, iPSC survival up, KKLEB tox, HIF-2a inh, TWEAK Fn14 block)
CO[C@H]1CN(C)C(=O)c2ccc(NC(=O)C3CC3)cc2OC[C@H](C)N(C(=O)c2ccncc2)C[C@H]1C	none (no result: CF NFkB block, iPSC survival up, KKLEB tox, HIF-2a inh, TWEAK Fn14 block)
CC1=CC(=O)C=C(C)C1=NOS(=O)(=O)c1ccccc1	HIF-2a inh 63
C[C@H]1CN([C@@H](C)CO)C(=O)Cc2cc(NC(=O)CCCCCC(=O)Nc3ccccc3N)ccc2O[C@H]1CN(C)C(=O)Nc1ccc(C(F)(F)F)cc1	none (no result: CF NFkB block, iPSC survival up, KKLEB tox, HIF-2a inh, TWEAK Fn14 block)
CC(=O)c1ccc(OCc2cc(C(=O)N(C)C(C)c3ccon3)no2)cc1 (configuration not stated)	TWEAK Fn14 block 84
CC(=O)c1c(C(C)=O)c(C)n(NC(=O)c2ccncc2)c1C	TWEAK Fn14 block 53 (no result: LGR2 inh)
CCN(CC)c1ccc(/C=C(/C#N)c2nc3ccccc3[nH]2)c(OC(C)C)c1	TWEAK Fn14 block 76 (no result: LGR2 inh)
O=C1N[C@@H](c2ccccc2)COC(=O)[C@@H](Cc2ccc(F)cc2)CC/C=C/C[C@@H]1CC(=O)N(CCO)Cc1ccccc1	TWEAK Fn14 block 60
COc1ccc(CCN(C(=O)c2ccc(F)cc2)C2=CC3CCC(C2)N3C)cc1OC (configuration not stated)	TWEAK Fn14 block 68.4 (no result: LGR2 inh)
Cc1cc(O)c(C2=Nc3ccccc3SC(c3ccc(Cl)cc3)C2)c(=O)o1 (configuration not stated)	TWEAK Fn14 block 77
CCNC(=O)[C@@H]1[C@@H](CO)[C@@H]2Cn3c(ccc(-c4ccc(F)cc4)c3=O)[C@@H]2N1C	none (no result: CF NFkB block, iPSC survival up, KKLEB tox, HIF-2a inh, TWEAK Fn14 block)
Cc1ccc(S(=O)(=O)Nc2ccc3c(c2)C(=O)N([C@H](C)CO)C[C@@H](C)[C@H](CN(C)C(=O)Nc2ccc4c(c2)OCO4)OCCCC[C@H](C)O3)cc1	none (no result: CF NFkB block, iPSC survival up, KKLEB tox, HIF-2a inh, TWEAK Fn14 block)
CC(C)(C)c1nnc(NC(=O)c2ccc3c(c2)OCO3)s1	none
CC(=O)OC1COC(N2CCc3cc(Br)c([N+](=O)[O-])cc32)C(OC(C)=O)C1OC(C)=O (configuration not stated)	none (no result: LGR2 inh)
Cc1cccc(C)c1NC(=O)CN(C)C(=O)C1CCN(c2ncnc3sc(C)c(C)c23)CC1	none
Cc1oc2c(c1C(=O)c1ccc(Cl)cc1)C(=O)C(=O)c1ccccc1-2	CF NFkB block 86, KKLEB tox -62, HIF-2a inh 94, TWEAK Fn14 block 91 (no result: LGR2 inh)
CC(=O)CC(C)(C)n1nnc(-c2ccccc2)n1	TWEAK Fn14 block 92
CCn1c(CNc2nc3ccccc3n2C(C)C)nc2ccccc21	TWEAK Fn14 block 99 (no result: LGR2 inh)
Cc1ccc(S(=O)(=O)N2CCN(C(=O)C3CCN(c4ncnc5sc(C)c(C)c45)CC3)CC2)c(C)c1	TWEAK Fn14 block 51
CCOC(=O)c1c(NC(=O)COc2cccc3c2CCN(C)C3=O)sc2c1CCC2	TWEAK Fn14 block 73
Cc1ccc(C(C(=O)NC(C)(C)C)N(Cc2cccs2)C(=O)c2ccc3c(c2)OCCO3)cc1 (configuration not stated)	none
Cc1ccc(-c2cc3c(N=O)c4ccccc4c-3n[nH]2)cc1	KKLEB tox -81.2, LGR2 inh 94.5, HIF-2a inh 68.0, TWEAK Fn14 block 102.9
COc1ccc(N/N=C(\C#N)C(=N)SCc2ccccc2)cc1	CF NFkB block 78, LGR2 inh 67, TWEAK Fn14 block 77
CCN1CCN(Cc2ccc(NC(=O)Nc3ccccc3)cc2)CC1	TWEAK Fn14 block 60 (no result: LGR2 inh)
N#C[C@H]1[C@H](c2ccccc2C2=CCCC2)[C@@H](CO)N1C(=O)NC1CCCC1	none (no result: CF NFkB block, iPSC survival up, KKLEB tox, HIF-2a inh, TWEAK Fn14 block)
CC(=O)Nc1ccccc1N(CC(O)Cn1c2ccccc2c2ccccc21)S(=O)(=O)c1ccc(C)cc1 (configuration not stated)	TWEAK Fn14 block 53
Cc1cc(/C=c2/sc3nc4ccccc4n3c2=O)c(C)n1-c1ccccn1	KKLEB tox -54.4, HIF-2a inh 74.7, TWEAK Fn14 block 82.5 (no result: LGR2 inh)
OCC1OC(n2cnc3c(NCc4ccccc4O)ncnc32)C(O)C1O (configuration not stated)	KKLEB tox -54, TWEAK Fn14 block 59
O=C(NCCSc1ccccc1)c1ccc(Br)cc1	none (no result: LGR2 inh)
O=C(C1CCCC1)N1[C@@H](CO)[C@@H]2c3ccccc3N(S(=O)(=O)c3ccc(F)cc3)C[C@@H]21	none (no result: CF NFkB block, iPSC survival up, KKLEB tox, HIF-2a inh, TWEAK Fn14 block)
COc1ccc(C(=O)c2ccc(N3CCN(C(=O)c4ccc(F)cc4)CC3)c(F)c2)cc1Br	TWEAK Fn14 block 61 (no result: LGR2 inh)
CCN1CCN(Cc2ccc(NC(=O)Nc3ccc(OC)cc3)cc2)CC1	none
